Screens (PubChem)
A selection: hits, their analogues and other compounds. The true share with any hit is near 6.8%.
Fluor 339 460 = intrinsic fluorescence of library compounds, ex339/em460 – biochemical, MLSMR library, data from DPM-DC assay, artefact control, profiling panel; 65,000 compounds, 5.5% hits; AID 709; compound autofluorescence, ex339/em460 nm, NADH buffer; stronger effect = higher value; 1 = no-compound wells, NADH background; fluorescence fold increase at 10 µM;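 active = at 10 µM, mean starting fluorescence two-fold or more over control wells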;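 also: signal is the first read of a kinetic run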
Spn DPM-DC inh = inhibitors of Streptococcus pneumoniae diphosphomevalonate decarboxylase. purified DPM-DC, PK/LDH coupled NADH fluorescence. calls only at 10 µM. 65,000 compounds, 0.49% hits. AID 556;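 active = the 320 compounds with the highest percent inhibition in the single-dose primary screen, excluding strongly autofluorescent ones, cut at about 32% in these data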;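 also: kinetic rate of NADH fluorescence loss reporting ADP formed by the decarboxylase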
NADH enzymes = blocks coupling enzymes of NAD/NADH assays. coupled PK/LDH NADH assays, four targets. IC50, µM (highest dose often 10 µM), without a hit: at the top dose inhibition. AID 774. 65,000 compounds, 0.02% hits;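 active = single-dose screening hits from any of four coupled enzyme assays that gave an IC50 when retested across doses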;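 also: the DPM-DC format reads NADH fluorescence rather than 340 nm absorbance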
Spn PMK inh = S. pneumoniae PMK inhibition | 65,000 compounds, 0.49% hits | AID 539 | inhibition, % at 10 µM | purified PMK, PK/LDH-coupled NADH absorbance 340 nm;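 active = top-ranked compounds by inhibition in the single 10 µM screen, taking a fixed number of the strongest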;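 also: 0% = full reaction with DMSO carrier and 100% = background rate without enzyme reaction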
Abs 340nm = compound absorbs light at 340 nm; compound absorbance at 340 nm, fold over control; fold change at 10 µM; AID 708; 65,000 tested, under 10 active;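 active = at 10 µM dose, initial 340 nm absorbance at least 2 fold that of control wells; inactive = change under 2 fold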;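 also: initial absorbance extrapolated from kinetic A340 decline of NADH oxidation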
MK inhibit = inhibitors of Streptococcus pneumoniae mevalonate kinase | purified MK, PK/LDH-coupled NADH absorbance 340 nm | 65,000 compounds, 0.48% hits | inhibition, % at 10 µM;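 active = ranked among the strongest by inhibition in the single 10 µM screen, a fixed top-ranked set picked for dose follow-up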
* hit, by the source's call; i = inactive; . = no result given; + = active, no number.

SMILES	Fluor 339 460	Spn DPM-DC inh	NADH enzymes	Spn PMK inh	Abs 340nm	MK inhibit
COc1ccc(C2C3=C(CC(C)(C)CC3=O)N(CCN3CCOCC3)C3=C2C(=O)CC(C)(C)C3)cc1	3.4*	i	6%	0	1	0
C1CNCCNCCNCCN1	1	i	1%	1	0.98	0
CCOc1ccccc1Oc1c(C)oc2c(CN3CCN(CCO)CC3)c(O)ccc2c1=O	3.9*	.	7%	9	1.1	5
NC(=O)c1oc2ccc(Cl)cc2c1NC(=O)CN1CCOCC1	1.1	i	1%	8	1	0
Cc1oc2cc3c(C(=O)N4CCN(C)CC4)c(C)oc3cc2c1C(=O)N1CCN(C)CC1	1	i	12%	22	1	9
Nc1nnc(SCC(=O)NCc2ccc3c(c2)OCO3)s1	1.1	i	5%	7	1	7
COCc1nc(-c2ccc(-c3ccc(C)cc3)nc2OC)no1	1.9	i	7%	14	1	0
COc1ccc(OCC(=O)N2CCN(c3nnc(-c4ccccc4)c4ccccc34)CC2)cc1	1.1	i	9%	26*	1.1	1
COc1ccccc1OCC(=O)NC1CCCCCC1	1.1	i	5%	8	1	6
CCc1cc2c(CN3CCN(CC)CC3)cc(=O)oc2cc1O	3.8*	.	5%	8	1.1	1
O=C(NCC1CCCO1)C1CCN(C(=O)c2ccc(Br)cc2)CC1 (centres undefined)	1.1	i	6%	3	1	10
O=C(COc1ncnc2ccccc12)N1CCN(S(=O)(=O)c2ccc(Cl)cc2)CC1	1	i	6%	8	0.99	0
O=c1oc2ccccc2c(N2CCCCC2)c1CN1CCCCC1	1	i	2%	5	1	14
OC1CN=C2C=CC=CN2C1 (centres undefined)	2.2*	i	13%	9	1	4
CC(=O)NC(C)C(=O)OCC(=O)Nc1ccc(Br)cc1 (centres undefined)	1	i	1%	8	1.1	1
CCCC(=O)N(Cc1cc2cc(C)ccc2[nH]c1=O)c1ccccc1OC	1.3	i	2%	3	1.1	3
COc1ccc(OC)c2c(C)cc(N3CCCN(C)CC3)nc12	2.2*	.	1%	0	1.1	1
CC(C)CN1CN(S(=O)(=O)c2cccs2)c2nc3ccccc3nc21	1.4	i	5%	7	1.1	9
Cc1cc(C)n2nc3nc(N4CCCCC4)nc(-c4ccco4)c3c2n1	2.1*	+	10%	20	1	0
O=c1[nH]c2cc(Cl)cc(Cl)c2[nH]c1=O	2.5*	i	13%	12	1	8
COc1nc(-c2ccccc2)ccc1-c1noc(COc2ccccc2)n1	2.1*	.	9%	0	1.1	17
CCOC(=O)c1cc(-c2ccco2)nc2c1c(C)nn2-c1ccccc1	2.5*	i	7%	5	1.1	0
Cc1cccn2c(=O)c3cc(C(=O)NC(C)c4ccccc4)c(=N)n(CCCn4ccnc4)c3nc12 (centres undefined)	3.8*	.	3%	6	1.1	0
O=C(Nc1ccc(-c2nc3cccnc3s2)cc1)c1ccco1	2.1*	.	0%	0	1.3	0
Cc1c(C(=O)Nc2ccccc2N2CCOCC2)sc2nc3n(c(=O)c12)CCC3	1.1	i	3%	0	0.98	10
SMILES	Fluor 339 460	Spn DPM-DC inh	NADH enzymes	Spn PMK inh	Abs 340nm	MK inhibit
CCCN(CCC)CCCNC(=O)c1cc2c(=O)n(C)c3ccccc3c2n1C	1.6	i	12%	11	1.1	6
Cc1ccc2c(c1)-c1c(cnn1CC(=O)N(CCC#N)c1ccccc1)CO2	1	i	4%	3	1.1	6
CS(=O)(=O)N1CCN(C(=O)CCC2CCCC2)CC1	1.1	i	14%	33*	1	10
Nc1nc2c(c3c1c(=O)oc1ccccc13)CCCCC2	2.2*	.	8%	12	1.1	4
Cc1cc(N2CCOCC2)nc2ccc(NC(=O)C3CCC(C)CC3)cc12 (centres undefined)	2.3*	.	1%	3	1	1
CCOC(=O)N1CCN(S(=O)(=O)c2ccc(C(=O)Nc3nc4ccccc4s3)cc2)CC1	4.5*	.	11%	13	1.1	8
COC(=O)CN(Cc1ccccc1)S(=O)(=O)c1ccc(OC)c(OC)c1	1.1	i	3%	9	1.1	0
Cn1c(=O)c2[nH]c(Nc3ccccc3)nc2n(C)c1=O	1.1	i	1%	0	1.1	2
CCCc1nnc(NC(=O)CN2CCOCC2)s1	0.75	+	17%	11	0.99	8
Cc1cc(NC(=O)CCC(=O)N(c2ccc(F)cc2)C(C(=O)NC2CCCC2)c2ccncc2)no1 (centres undefined)	1.1	i	10%	12	1	3
Cc1cc(C)nc(N2CCC(C(=O)Nc3ccc(Oc4ccccc4)cc3)CC2)n1	1	i	3%	18	1	4
COc1ccc2nc3c(cc2c1)c(NC(=O)C1CCCO1)nn3CC(C)C (centres undefined)	3.7*	.	8%	7	1	9
COCCNC(=O)c1cc2c(-c3ccc(Cl)cc3)nn(C)c2s1	2.2*	.	4%	7	1.1	0
CCC(=O)N(Cc1cc2cc(OC)ccc2[nH]c1=O)c1ccc(C)cc1C	3.1*	i	10%	15	1	6
Cc1cccn2c(=O)c(C=NCc3ccccc3)c(NCCO)nc12	3.6*	i	16%	9	1.1	12
C=CCn1c(SCc2nc3ccccc3c(=O)[nH]2)nnc1-c1cc2cc(Cl)ccc2o1	2.1*	i	11%	10	1.1	10
O=C(c1cn(CC(=O)N2CCCC2)c2ccccc12)C1CCCCC1	1.1	i	10%	7	1	9
CCN1C(=O)CSc2ccc(C(=O)NCCCN3CCOCC3)cc21	1.1	i	6%	17	0.99	0
CCOC(=O)C1=C(N)OC2=C(C(=O)CCC2)C1c1ccc(C)s1 (centres undefined)	1.1	i	15%	37*	1	1
Cc1csc(=N)n1CC(=O)N1CCc2ccccc21	1.1	i	0%	0	1	0
CCCc1cc(Nc2c(C)n(C)n(-c3ccccc3)c2=O)n2c(nc3ccccc32)c1C#N	1.2	i	3%	0	1	9
COc1ccc2oc(-c3ccccc3)c(C(=O)N3CCOCC3)c2c1	2.1*	.	8%	9	1	6
O=C(CSc1ccc2nnc(-c3ccc(F)cc3)n2n1)NCC1CCCO1 (centres undefined)	2.3*	i	11%	14	1	4
CCCNC(=O)c1c(N)n(-c2ccc3c(c2)OCO3)c2nc3ccccc3nc12	1.4	i	9%	15	1.1	7
